# FBW7 activator – human FBW7 E3 ligase activation, primary screen; AlphaScreen FBW7–phospho-cyclin E peptide binding, activator screen; Q969H0; normalized activity (activation), % at 26.1 µM; 0.13% of 650,000 active; in the data active means normalized activity above about 1.9%;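 further: purified mutant Fbw7 with reduced substrate affinity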
# GPR151 ag – activators of human GPR151; Q8TDV0; PathHunter beta-arrestin GPR151 cells, luminescence; activation, % at 11.2 µM; 1% of 650,000 active; in the data active means activation above about 4.9%;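 further: 0% = median of compound wells and 100% = cells with positive control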
# Target sequence (Q8TDV0 whole entry, looked up): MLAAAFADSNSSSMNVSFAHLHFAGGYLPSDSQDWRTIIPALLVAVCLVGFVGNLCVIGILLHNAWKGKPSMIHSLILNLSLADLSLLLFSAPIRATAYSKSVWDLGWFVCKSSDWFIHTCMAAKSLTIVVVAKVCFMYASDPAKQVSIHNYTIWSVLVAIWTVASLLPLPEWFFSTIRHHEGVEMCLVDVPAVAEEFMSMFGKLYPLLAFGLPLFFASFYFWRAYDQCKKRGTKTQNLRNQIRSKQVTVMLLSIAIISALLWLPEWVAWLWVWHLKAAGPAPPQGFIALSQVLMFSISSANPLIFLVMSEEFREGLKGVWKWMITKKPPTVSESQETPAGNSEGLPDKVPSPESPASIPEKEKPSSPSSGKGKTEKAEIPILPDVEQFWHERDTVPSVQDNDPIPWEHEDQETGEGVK
# MITF inh – blocks human microphthalmia-associated transcription factor; O75030; AlphaScreen MITF homodimerization, bead proximity signal; inhibition, % at 2.6 µM; 0.91% of 650,000 active; AID 1259374; in the data active means inhibition above about 50%;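 further: 0% = vehicle wells with protein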
# TEAD-YAP inh – TEAD-YAP interaction inhibition. 1.4% of 640,000 active. inhibition, % at 9.12 µM. HEK-TIYL cells, TEAD-Gal4/YAP UAS-luciferase luminescence; in the data active means inhibition above about 32%;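 further: 0% = median of test compound wells and 100% = reference inhibitor wells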
# GPR151 confirm – human GPR151 activation, confirmation screen | shares compounds with GPR151 ag | GPR151 PathHunter beta-arrestin cells, luminescence, 90 min; % of EA-reagent control over plate median | 6,700 tested, under 10 active | activation, % at 11.2 µM;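 active means mean percent activation across replicates above the confirmation screen cutoff of 4.91%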
# GPR119 counter – counter-screen for GPR151 activators: effect on human GPR119 | shares compounds with GPR151 ag | GPR119 PathHunter beta-arrestin cells, luminescence, 90 min; 0 = compound-well median, 100 = enzyme-acceptor control | activation, % at 11.2 µM | 0.3% of 6,700 active | AID 1508611;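 active means mean percent activation in the counterscreen above 29.09%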;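 further: counterscreen on off-target GPR119 to flag nonselective hits from the GPR151 activator screen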
# Starred values were filed as active, the others as inactive; x = no result shown; ! = not confirmed by another sample. An excerpt weighted towards active compounds, which were near 3.5% of everything screened.
SMILES,FBW7 activator,GPR151 ag,MITF inh,TEAD-YAP inh,GPR151 confirm,GPR119 counter
COc1ccc(CN2CCN(C(=O)c3cccnc3)CC2)c(OC)c1OC,0.0,0.7,31.6,10.4,x,x
O=c1c2c(-c3ccccc3)csc2ncn1Cc1ccccc1,0.0,-0.6,1.4,10.3,x,x
COc1cccc(CN2CCN(C(=O)c3cc(OC)cc(OC)c3)CC2)c1,-0.3,-1.3,42.7,-4.5,x,x
CCOc1cccc(OCCn2ccnc2)c1,0.2,-0.4,43.3,1.6,x,x
COc1cc(Br)c(C2C(C#N)=C(N)Oc3cc4c(cc32)OCO4)cc1OC (stereo not drawn),-0.2,9.1*,3.6,-2.8,0.4,2.6
O=C(O)c1ccc(NC(=O)c2cccc(S(=O)(=O)Nc3cccc(F)c3)c2)cc1,-0.1,8.7*,-2.7,-0.1,0.1,3.7
COc1ccc(S(=O)(=O)NCCC(=O)N2CCOCC2)cc1,0.5,-0.1,12.8,3.0,x,x
Clc1ccccc1OCCN1CCNCC1,0.0,5.4*,3.3,6.8,0.9,9.5
CSc1ccc(-c2ccc3c(c2)CC(CNC(=O)C2CCOC2)O3)cc1 (stereo not drawn),0.0,7.9*,2.6,7.3,0.0,-1.2
CC1=CC(C)(C)Nc2ccc(OCC(=O)N3c4ccccc4CCc4ccccc43)cc21,-0.2,0.0,0.1,-2.1,x,x
COc1ccc(OC)c(CNCc2ccco2)c1,0.0,0.6,4.2,3.6,x,x
O=C(Nc1cc(C(F)(F)F)ccc1Cl)C1C2CC3OC(=O)C1C3C2 (stereo not drawn),0.1,-1.9,4.2,-1.2,x,x
Cc1nc(Nc2ccc(N(C)C)cc2)nc(Nc2ccc(N(C)C)cc2)c1[N+](=O)[O-],-0.2,10.1*,2.1,-10.6,1.1,9.3
CN(CCO)C1=CC(=[N+]2CCOCC2)CC(C)(C)C1,-0.1,1.0,-5.5,4.7,x,x
CC(C)(C)c1ccc(C(=O)Nc2ncc(S(=O)(=O)c3ccc([N+](=O)[O-])cc3)s2)cc1,0.1,-1.6,8.1,0.7,x,x
COc1ccccc1-c1c(C)nn2c(NCc3ccccc3)cc(C)nc12,0.1,-0.8,10.8,1.3,x,x
O=C(Cn1cc2c(n1)CCCC2)NCCCN1CCN(C2CCCCC2)CC1,0.2,5.0*,13.5,6.2,0.7,10.8
COC(=O)Cc1[nH]nc2c1C1(C(=O)N(Cc3ccccc3)c3ccccc31)C(C#N)=C(N)O2 (stereo not drawn),0.5,0.0,10.4,6.7,x,x
O=C(CN(C(=O)CCC(=O)Nc1nccs1)c1cccc(F)c1)NCC1CCCO1 (stereo not drawn),1.0,9.2*,11.2,-5.0,0.5,-0.1
CC(NC(=O)C1CC(Cc2cccc(F)c2)=NO1)c1ccccc1Cl (stereo not drawn),0.1,0.1,4.9,-54.8,x,x
Cn1c(=O)c2c(nc(NCCOCCO)n2Cc2ccc(Cl)c(Cl)c2)n(C)c1=O,-0.2,5.2*,-2.7,-9.7,0.9,5.8
COc1cccc(S(=O)(=O)N2CCC(c3nc(-c4cccnc4)no3)CC2)c1,0.5,7.4*,29.2,1.8,-1.0,-11.2
CC(=O)CC(C)C(=O)N1CCCC(c2nc(C)ncc2-c2cccc(C)c2)C1 (stereo not drawn),-0.1,6.4*,0.4,-2.6,0.9,-1.7
O=C(O)CCCc1c[nH]c2ccccc12,-0.1,5.0*!,7.2,-5.6,-0.1,3.2
CC[C@H](C)[C@@H]1NC(=O)[C@H]2CN(C(=O)Oc3ccc(F)cc3)CCN2C1=O,0.0,1.2,-6.7,3.1,x,x
SMILES,FBW7 activator,GPR151 ag,MITF inh,TEAD-YAP inh,GPR151 confirm,GPR119 counter
NC(=O)COC(=O)c1cccc(S(=O)(=O)N2CCCc3ccccc32)c1,0.0,6.1*,0.1,-3.9,-0.4,-1.2
O=C(NC1CCCC1)C(c1cccnc1)N(C(=O)c1ccco1)c1ccccc1Cl (stereo not drawn),0.0,-0.6,4.0,1.5,x,x
CCN(CC)S(=O)(=O)c1ccc2c(c1)c(=O)c(C(=O)N(C)CCC#N)cn2C,0.0,6.1*,6.8,-18.1,0.3,-2.9
C=CCn1cc(I)c(=O)[nH]c1=O,0.1,1.0,19.4,0.9,x,x
O=C1C2C3C=CC(C3)C2C(=O)N1Cc1ccc(Cl)cc1 (stereo not drawn),0.0,3.1,4.5,2.6,x,x
O=C1N=C(N2CCOCC2)S/C1=C\c1cccc2ccccc12,0.3,6.1*,16.9,-40.0,0.5,-2.7
Cc1cnc(Nc2ccc3ncccc3c2)nc1NCCN(C(C)C)C(C)C,0.2,5.4*,-4.5,4.5,1.2,3.0
CN(CC(=O)NC1CCCCCCC1)S(=O)(=O)c1cc2c(cc1Cl)NC(=O)CO2,-0.1,0.5,1.6,-7.8,x,x
CC(=O)NC1C(Oc2ccc(C)cc2)OC(CO)C(O)C1O (stereo not drawn),0.2,2.7,-9.9,9.6,x,x
COc1cccc(CNC(=O)CSc2nc3c(oc4ccccc43)c(=O)n2CCCOC(C)C)c1,-0.1,6.5*,2.4,1.3,-0.6,-12.6
OCC1(CCc2ccccc2)CCN(Cc2cnc(N3CCCC3)s2)CC1,0.0,6.6*,5.7,-3.2,-1.1,-15.4
COc1ccc(C2CC(=O)Nc3cc(OC)c(OC)cc32)cc1O (stereo not drawn),0.2,-0.9,5.4,-20.9,x,x
C(=C\c1ccc2ccccc2c1)/c1ccc(-c2nnc(-c3ccc4ccccc4c3)o2)cc1,0.4,-0.5,-3.9,-0.2,x,x
COc1cc(C(=O)N2CCN(CC3CC=CCC3)CC2)cc(OC)c1OC (stereo not drawn),-0.1,1.2,32.3,6.2,x,x
CC(C)(C)CN1CCCC(CNS(=O)(=O)c2cccc3cccnc23)C1 (stereo not drawn),-0.1,6.4*,19.0,3.2,0.2,-7.6
CCOc1ccc(NC(=O)c2ccc([N+](=O)[O-])cc2Cl)cc1,-0.2,6.4*,1.9,-27.0,-1.0,-7.6
CN(Cc1ccn[nH]1)C(=O)c1ccc(OC2CCN(C(=O)C3CC3)CC2)cc1,0.3,-0.3,13.0,-7.2,x,x
CC1CCCC(C)N1NC(=S)Nc1ccccc1 (stereo not drawn),-0.1,4.9*,4.7,8.1,-1.0,-12.8
CCOc1ccc(-c2csc(/C(C#N)=C\Nc3ccc(NC(C)=O)cc3)n2)cc1,0.2,0.0,-5.3,-5.6,x,x
O=C(CCCN1C(=O)c2cccnc2C1=O)Nc1ccc(C(F)(F)F)cc1,0.2,9.0*,4.0,10.6,1.7,0.2
OCCN1CCN(Cc2cccc(Oc3ccc(Cl)cc3)c2)CC1,0.0,-0.4,-10.0,7.8,x,x
CN(CC1COCCO1)C(=O)c1cc(COc2c(F)cccc2F)on1 (stereo not drawn),0.0,16.2*,5.8,-8.7,-0.2,2.2
CCCCOC(=O)c1cccc(NC(=S)NC(=O)c2cc(OC)c(OC)c(OC)c2)c1,-0.1,5.1*,6.0,-8.3,0.0,0.1
COc1ccc(Nc2nc(C)cc(C)n2)c(OC)c1,0.4,-0.2,12.5,3.0,x,x
COc1ccc(C(=O)OCCN(C)C(C)C)cc1,0.3,3.0,16.3,6.8,x,x

# Source: PubChem (The Scripps Research Institute Molecular Screening Center)
